Bioassay records: PubChem, Broad Institute
In the library only some 2.9% were active in any assay of this set; here they are far more common.
N-glyco inh: N-linked glycosylation inhibition; D54 ERlucT glycosylation luciferase reporter, 24 h; percent of 100 nM tunicamycin response; reporter increase, % at 12.5 µM; 360,000 tested, 0.23% active;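 active = mean luciferase reporter signal, scaled so untreated is 0 and the glycosylation-blocking control 100, at or above a set limit in every replicate; inconclusive = mean reaches the limit but not every replicate does; inactive = mean below the limit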;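 also: luciferase carries N-glycosylation sites so blocking glycosylation raises the light; 0% = median of neutral control wells and 100% = median of 100 nM tunicamycin wells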
MITF TRPM1 HTS: activators of MITF-driven TRPM1 promoter activity in SK-MEL-5 cells; SK-MEL-5 TRPM1-promoter luciferase, 24 h; % of positive control, neutral wells = 0; activation, % at 12.5 µM; 300,000 tested, 0.75% active; AID 588334;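 active = mean activation of at least 80% with every replicate also reaching 80%; inconclusive = mean reaches 80% but some replicate falls short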;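 also: 0% = neutral control wells and 100% = parthenolide positive control wells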
MITF TRPM1 inh: MITF TRPM1 promoter inhibition in SK-MEL-5 cells; SK-MEL-5 TRPM1 promoter luciferase, 24 h; 330,000 tested, 0.83% active; inhibition, % at 12.5 µM;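 active = mean inhibition across replicates of 60% or more, whatever share of single replicates reaches that level; inconclusive = some that reach 60%, reason not given; inactive = mean inhibition across replicates below 60%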
NSD2 HMT inh: NSD2 (human) methyltransferase inhibition. O96028. 310,000 tested, 0.54% active. inhibition, % at 12.5 µM. NSD2 peptide methylation, AlphaScreen, 120 min. AID 743445; in the data active = inhibition above about 50%
Wnt act: activates Wnt/beta-catenin signaling in a reporter cell assay; activator, plate reader; activation, % at 9.35 µM; 300,000 tested, 1.2% active; in the data active = activation above about 30%, passing the limit was not always enough; inconclusive = no clear call, values can overlap the other calls;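 also: 0% = neutral control wells and 100% = positive control wells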
PfHsp90 yeast 2: growth inhibition of yeast expressing Plasmodium Hsp90; S. cerevisiae expressing PfHsp90, BacTiter-Glo ATP, 48 h; yeast lacking PDR1 and PDR3 efflux regulators; inhibition, % at 9.4 µM; 310,000 tested, 0.32% active; AID 504621;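 active = every replicate shows inhibition above about 80%, whatever the replicate mean, limit read from the data; inconclusive = mean inhibition reaches the set limit but some replicate falls short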;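 also: 0% = DMSO neutral controls and 100% = 20 µM radicicol positive controls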
Starred values were filed as active, the others as inactive; ? = inconclusive; · = not tested or not shown.

SMILES | N-glyco inh | MITF TRPM1 HTS | MITF TRPM1 inh | NSD2 HMT inh | Wnt act | PfHsp90 yeast 2
CCC[C@H]1[C@@H](NC(=O)c2cccc(Cl)c2)CC[C@@]23CCCN2C(=O)CCC[C@@H]13 | · | · | · | -3.4 | · | ·
N#C/C(=C\N1CCOCC1)c1ccccc1 | -1.5 | 6.1 | -1.9 | -0.8 | -3.4 | ·
Cc1ccccc1Cn1cc(COC(=O)Nc2ccc(F)cc2)nn1 | · | · | · | 0.8 | · | ·
S=C1CCC(c2ccc(Cl)cc2)=NN1c1ccccc1 | -1.8 | · | -1.6 | 3.0 | -1.5 | 3.7
CCc1cccc(CC)c1NC(=O)/C(C#N)=C/c1ccccc1C(F)(F)F | 69.4* | -88.6 | 88.9* | -2.6 | · | 74.9
Cc1cccc(N/C=C/C(=O)c2ccc(Cl)cc2)c1 | -7.1 | 71.6 | -68.5 | -3.4 | 49.1* | 13.6
O=C(COc1ccccc1)NCc1ccccc1 | 0.5 | 5.5 | -4.7 | -0.2 | -1.6 | -9.4
c1ccc(-c2ccc(-n3ccnc3)cc2)cc1 | -0.3 | 67.3 | -69.2 | 3.7 | ? | 3.3
COC(=O)[C@]12C[C@H](CC(=O)NCC3CCCCC3)C(=O)N(Cc3ccccc3)C1=C[C@H](C(C)C)O[C@@H]2C1CC1 | · | · | · | · | -13.2 | ·
COc1ccc2nc(-c3ccc(N)cc3)[nH]c2c1 | -1.9 | -29.7 | 32.2 | -2.4 | 69.1* | -17.8
Cc1ccc(O)c(NC(=O)C2CCCCC2)c1 | -0.3 | -1.7 | -0.1 | -3.1 | -1.8 | -23.7
CNC(=O)COC(=O)c1ccccc1C(=O)c1ccc(Cl)c([N+](=O)[O-])c1 | 18.5 | -89.0 | 89.2* | 11.5 | -23.8 | 15.4
CCOc1ccc2nc(SCC(=O)c3ccc(Cl)s3)sc2c1 | 0.1 | 2.6 | 3.7 | -1.2 | · | ·
NS(=O)(=O)c1ccc(CCNC(=O)c2cccc3ccccc23)cc1 | 1.3 | -0.6 | 2.8 | 3.7 | -1.9 | 42.0
O=C(/C=C/c1cccs1)NCc1cccs1 | 0.2 | · | · | 3.6 | 42.9* | ·
CC(C)Cc1nnc(NC(=O)c2cc(S(=O)(=O)N(C)C)ccc2N2CCCC2)s1 | 2.4 | 4.6 | -5.9 | -1.4 | 2.2 | -3.0
CC#CCN1c2ccccc2[C@]23C[C@@H](C(=O)OC)N(C(=O)c4cc(C)oc4C)C2=NC(C(=O)OC)=C(C(=O)OC)[C@H]13 | 33.5* | -2.4 | 2.4 | · | -6.1 | ·
O=C1Nc2c(Cl)cc(Cl)cc2C1=O | 5.7 | -43.5 | 45.1 | 118.0* | -2.2 | -11.9
N#C/C(=C\c1ccc(N2CCOCC2)o1)c1ccccc1 | -2.1 | 86.8* | -89.2 | 0.0 | 1.1 | -25.1
COc1cc(OC)c2nc(C)c3c(c2c1)N(c1ccc(O)cc1)CC3 | 27.6* | -5.3 | 0.6 | 3.9 | · | 14.4
CCc1ccc(NC(=O)Cn2c(=O)n(CCC(=O)NC3CCN(Cc4ccccc4)CC3)c(=O)c3ccccc32)cc1 | 37.7* | -30.0 | 29.2 | · | 1.6 | -1.5
Cc1ccc(-c2csc3nc4c5ccccc5c(NCCCN(C)C)nn4c(=O)c23)cc1 | -5.4 | -84.9 | 84.9* | · | -24.7 | 5.0
O=C(NCc1ccc(Cl)cc1)C1C2C=CC3(CN(Cc4ccccc4)C(=O)C13)O2 (stereo not given) | · | · | · | -2.4 | · | ·
COc1ccc2[nH]c3c(c2c1)CCn1c-3nc2ccccc2c1=O | -11.9 | 28.2 | -29.4 | · | 40.8* | 17.3
COc1ccc2c(c1)C(=O)[C@H](O)[C@@H](c1ccc(OC)c(Br)c1)O2 | · | · | · | · | -3.0 | ·
SMILES | N-glyco inh | MITF TRPM1 HTS | MITF TRPM1 inh | NSD2 HMT inh | Wnt act | PfHsp90 yeast 2
Cc1c(C(=O)Nc2ccccc2[N+](=O)[O-])csc1-c1ccccc1 | -10.5 | 30.3 | -24.6 | -1.1 | -0.7 | -4.0
OC[C@H]1O[C@@H](c2nc(-c3nc(-c4ccc(F)cc4)no3)cs2)[C@H](O)[C@@H]1O | -8.7 | · | · | 4.7 | 61.1* | ·
COc1ccc(N2CCN(c3ccc(NC(=O)/C=C\C(=O)O)cc3)CC2)cc1 | -0.5 | -5.2 | 6.3 | 6.4 | 45.2* | 1.7
COc1cccc(-c2csc(NC(=O)C3CC3)n2)c1 | 2.5 | 119.5* | -107.1 | · | ? | 11.2
N#Cc1ccccc1NC(=O)CSC1=Nc2ccccc2C2CC=NN12 (stereo not given) | -2.3 | -17.6 | 18.0 | -8.3 | 47.3* | -2.5
O=C(c1cc(COc2ccc(F)cc2Cl)on1)N1CCCCCC1 | 0.2 | 144.3* | -140.9 | 36.0 | 27.3 | -12.8
CN(C)S(=O)(=O)c1cccc(C(=O)N/N=C\c2ccccc2[N+](=O)[O-])c1 | · | · | · | 0.9 | · | ·
CN(C)CCn1c(=O)n(-c2cccc(Cl)c2)c(=O)c2c3c(sc21)CCCCC3 | 0.1 | · | 11.4 | 9.9 | -0.6 | -3.2
COc1ccc(OC)c2[nH]c(=O)c(CCNC(=O)c3cc4ccccc4oc3=O)cc12 | · | · | · | 5.0 | · | ·
CCCN(CCC)CCNC(=O)c1cc2c(-c3ccc(Cl)cc3)nn(C)c2s1 | 11.7 | -6.5 | 4.2 | 2.6 | 0.3 | -0.4
CN(C)C(=O)/C(=C/c1cn(-c2ccccc2)nc1-c1cccc([N+](=O)[O-])c1)NC(=O)c1ccccc1 | -0.2 | -13.1 | 14.8 | -1.1 | 56.4* | ·
Cc1cc(-c2nc3ccccc3c(=O)o2)ccc1[N+](=O)[O-] | 0.4 | 11.4 | -14.5 | 3.2 | 39.4* | -2.0
CCC(=O)Nc1cccc(-c2nc3ccc(C)cc3o2)c1 | -4.0 | · | -55.5 | -0.3 | 38.0* | -2.4
CCCCSc1nnc(-c2ccc(C)cc2)n1C | 2.6 | 33.8 | -26.9 | 0.1 | 53.5* | -21.0
Cc1ccc(-c2cn3cccnc3n2)cc1 | -1.1 | 84.1* | -77.5 | 0.7 | ? | ·
O=C(NC(=S)Nc1nc2c(ccc3ccccc32)s1)c1cccs1 | 1.3 | -15.8 | 13.7 | -2.0 | · | -13.9
Cc1ccc(-c2ccnc3c(Cl)c(C)nn23)cc1 | -1.5 | -9.8 | 14.1 | -0.9 | 0.3 | 3.6
CCCCN(C(=O)c1ccc2c(c1)OCO2)C1CCS(=O)(=O)C1 (stereo not given) | 0.3 | -11.3 | 11.2 | · | -4.5 | -13.0
CCOC(=O)N/N=C\c1ccc([N+](=O)[O-])s1 | 9.1 | -29.6 | 29.0 | 2.5 | -1.4 | 17.2
CCCCN(CC)CCCNC(=O)c1cn(CC)c2ccc(S(=O)(=O)N3CCc4ccccc4C3)cc2c1=O | -5.6 | -1.3 | -1.8 | 37.4 | -1.3 | 12.5
COc1ccc(CCN2CC(=O)N3CCc4ccc(N5CCOCC5)cc4C3CC2=O)cc1OC (stereo not given) | · | · | · | · | -4.8 | ·
Cc1ccnc(SCC(=O)c2cccs2)n1 | -1.9 | 93.2* | -95.7 | -2.0 | 43.8* | -2.2
COc1ccc(C(=O)N=c2sc3ccccc3n2C)cc1OC | -0.6 | 78.7 | -79.7 | -0.3 | 43.2* | -12.6
COc1cccc(CNC(=O)COC(=O)c2ccc(-c3ccc(O)cc3)cc2)c1 | 27.6* | · | · | -0.9 | -3.5 | ·
O=C(CSc1nc2ccccc2c(=O)n1NC(=O)c1ccccc1)c1ccc(Cl)cc1 | -11.8 | 42.4 | -45.4 | -1.2 | 32.3* | -6.7
O=[N+]([O-])c1cccc(CSc2nc3ccccc3[nH]2)c1 | 0.5 | 34.9 | -33.4 | 1.8 | · | -10.5
